# Bioassay records as filed in PubChem.
# FBPA Giardia inh – inhibitors of Giardia lamblia fructose-1,6-bisphosphate aldolase; purified Giardia FBPA; Potency, µM (doses to about 59.6 µM), for inactives: at the highest dose activity, negative = inhibition, most hits filed as inhibitors; 290,000 tested, 0.71% active; further: potency means the concentration at half of the fitted maximal effect; on the % scale 0 is the no-effect control and ±100 the full control effect; nearly all actives have a fitted effect of over 55% in size
# Target sequence (A8B2U2 whole entry, looked up): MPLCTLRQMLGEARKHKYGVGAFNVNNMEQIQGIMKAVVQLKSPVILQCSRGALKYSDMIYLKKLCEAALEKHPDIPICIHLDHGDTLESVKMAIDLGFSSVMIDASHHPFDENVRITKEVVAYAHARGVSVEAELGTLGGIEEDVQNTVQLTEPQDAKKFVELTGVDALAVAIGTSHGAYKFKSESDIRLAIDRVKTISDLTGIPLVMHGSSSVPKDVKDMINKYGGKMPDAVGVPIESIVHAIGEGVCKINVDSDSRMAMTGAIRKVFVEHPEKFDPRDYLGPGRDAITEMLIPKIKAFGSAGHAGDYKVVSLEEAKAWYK
#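 Giardia FBPA (40 nM reagent) was preincubated 10 min at RT with compound (up to 57.5 uM final), then substrate plus GAPDH/TPI/NAD/arsenate coupling system with diaphorase/resazurin was added; resorufin fluorescence (525/598 nm) was read after 20 min.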
# Shiga inhibitor – Shiga toxin inhibition | Vero cells, Shiga toxin protein synthesis inhibition reporter | inhibition, % at 38.7 µM | 290,000 tested, 9.2% active; in the data active means inhibition mostly above about 28%, no sharp cut-off; inactive means mostly below about 43%; further: 0% is about no effect
# Pf growth 48h – inhibits P. falciparum growth in the first generation, 48 h; 310,000 tested, 5.9% active; Potency, µM (top dose mostly 28.7 µM), for the others: top-dose activity change, negative = inhibition, usual class: inhibitors; P. falciparum luciferase growth in erythrocytes, 48 h; AID 504832; further: potency means the concentration at half of the fitted maximal effect; on the % scale 0 is the no-effect control and ±100 the full control effect
#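 Erythrocytes infected with P. falciparum carrying an integrated firefly luciferase reporter (2% hematocrit, 0.1% parasitemia final) were exposed to compounds in RPMI 1640 with 0.5% Albumax at 37 C, 5% CO2. Growth inhibition was scored as reduced luminescence.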
# Cycloheximide cs – counter-screen for Shiga toxin inhibitors: cycloheximide protein synthesis inhibition; cell reporter, cycloheximide protein synthesis inhibition counterscreen; max response, %; 300,000 tested, 12% active; AID 2314; in the data active means max response mostly above about 13%, no sharp cut-off; inactive means mostly below about 14%; further: read at 38.3 µM for the half of the compounds with a filed dose; 0% is about no effect
# NS1 inh – influenza NS1 inhibition; 270,000 tested, 0.4% active; Potency, µM (doses to about 46.1 µM), for the others: at the highest dose activity, positive = more growth; calls by dose curve; further: potency means the concentration at half of the fitted maximal effect; actives are rising curves; nearly all actives have a fitted effect of over 50% in size
#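 Growth recovery, yeast-based: influenza A NS1 expressed in S. cerevisiae causes slow growth, and suppressors are detected by OD600. The parent strain without NS1 is used as positive control.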
# Pf growth 96h – P. falciparum growth inhibition at 96 hours. P. falciparum luciferase reporter growth, 96 h. Potency, µM (highest dose often 28.7 µM), for the others: at the top dose activity change, negative = inhibition, usual class: inhibitors. 320,000 tested, 6.9% active; further: potency means the concentration at half of the fitted maximal effect; on the % scale 0 is the no-effect control and ±100 the full control effect
#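 Erythrocytes infected with luciferase-expressing P. falciparum were dispensed at 2% hematocrit and 0.05% parasitemia (final), then incubated with compounds 96 hours at 37 C in 5% CO2. Luminescence after detection reagent addition reported growth.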
# * = called active by the depositor; i = inactive; ? = inconclusive; / = no result shown; [ ] = another dose, or the depositor's remark. Shown are actives, neighbours in structure and some others; about 21% of the full set was active somewhere. Unless noted, the call rests on the fitted dose curve; in most records, active means well fitted curve in the direction sought with a large enough effect; inconclusive means small, poorly fitted or top-dose-only effect, or another doubt; inactive means no such curve, though single readings can be large; an effect the other way counts as inactive or inconclusive.
SMILES,FBPA Giardia inh,Shiga inhibitor,Pf growth 48h,Cycloheximide cs,NS1 inh,Pf growth 96h
N#Cc1cnc(Sc2ccccc2)nc1,0.1%,-11.3,?,-2.1,/,0.0329µM*
OC(CNC1Cc2ccccc2C1)c1ccccc1 (stereo not given),-1.9%,4.2,11.7µM*,9.3,0.6%,13.1µM*
C[C@H](NC(=O)c1nc[nH]c1C(=O)N[C@@H](CCCCNC(=O)OC(C)(C)C)C(=O)OC(C)(C)C)C(=O)OC(C)(C)C,-16.3%,-6.6,9.28µM*,-3.5,-7.4%,13.1µM*
Cc1nn(C)cc1C(=O)NNC(=S)Nc1ccccc1,0.9%,20.7,210.4%,17.3*,4.2%,i
O=S(=O)(c1ccc(F)cc1)N1CCN(C(=S)NC2CC2)CC1,/,/,2.62µM*,/,/,?
O=S(=O)(NCCc1ccccn1)c1ccc(F)c(F)c1,5.3%,-6.5,12.7%,-2.5,2.5%,5.22µM*
COc1ccc(C(=O)NC(=O)COC(=O)CCS(=O)(=O)c2ccc(C)cc2)cc1,/,/,-1.8%,/,/,34.7%
NC(=O)N/N=C/c1sc(=O)n(-c2ccccc2)c1Cl,-0.7%,46.8,27.8%,15.6*,1.1%,25.4%
COc1cc(NC(=O)c2ccc(Br)o2)ccc1NC(=O)c1ccccc1Cl,-29.3%,11.9,10.4µM*,9.2,?,/
Cn1c(SCc2ccccc2Cl)nc2c1c(=O)[nH]c(=O)n2C,-7.2%,-20.1,?,-2.2,-5.1%,?
O=S(=O)(c1ccccc1)N1CCC2(CCN(c3ncccn3)CC2)CC1,0.5%,/,/,/,/,/
CCCC(c1nnnn1Cc1cccs1)N1CCN(c2nc3ccccc3s2)CC1 (stereo not given),3.9%,29.4,/,11.4,-18.3%,-7.7%
Cc1nn(Cc2nnc(SCC(=O)Nc3ccc(Cl)cc3)n2C)c(C)c1[N+](=O)[O-],3.2%,18.9,-10.2%,-1.5,6.1%,-4.1%
N#C/C(=C\c1cc([N+](=O)[O-])c(N2CCCCC2)cc1N1CCCCC1)c1nn(-c2ccccc2)c(N)c1C#N,0.1%,-11.9,?,7.5,19.9%,?
NS(=O)(=O)c1ccc(NC(=S)NC2CCCC2)cc1,?,14.2,0.7%,-2.9,6.6%,3.8%
CC(C)CC(OC(=O)c1ccco1)C(=O)NC1CCCC1 (stereo not given),/,-1.8,3.2%,-1.9,0.5%,2.0%
O=C(CNC(=O)c1ccc(Br)o1)Nc1ccc(N2CCCCCC2)cc1,/,/,39.1%,/,/,10.4µM*
C[C@@H]1CO1,8.1%,-11.2,/,-7.8,/,/
CCCCn1c(=NC(=O)c2cccnc2)c(C#N)cc2c(=O)n3cccc(C)c3nc21,2.2%,-9.1,/,-1.5,0.7%,?
CC(=O)C1=C(O)C(=O)N(C)C1c1ccccc1[N+](=O)[O-] (stereo not given),?,20.6,-13.4%,16.6*,-1.9%,3.8%
O=C(N/N=C/c1ccco1)c1ccccc1OCc1ccccc1Cl,-3.3%,-30.2,8.6%,18.8*,-33.1%,-10.8%
Cc1cc(CC(=O)O)c(C)n1-c1ccc(Cl)cc1,/,/,?,/,/,10.7µM*
Cc1ccc2c(c1)sc1nc(=O)n(-c3ccccc3)c(=O)n12,2.2%,93.0*,406.2%,44.6*,0.9%,138.7%
O=C(Nc1cc2c3c(c1)CC(=O)N3CCC2)c1ccco1,/,/,50.3%,/,/,60.3%
COC(=O)C12C/C=C\Cc3ccccc3[C@@H]1CNC2=O (stereo not given in full),-1.2%,/,/,/,/,/
C=CCN(C(=O)c1oc2c(Cl)cc(C)cc2c1C)C1CCS(=O)(=O)C1 (stereo not given),/,60.0*,12.5%,59.7*,-35.0%,-11.7%
COc1ccc(C(C[N+](=O)[O-])c2c(-c3ccccc3)cc3ccccn23)cc1OC (stereo not given),-20.6%,-12.4,?,-0.8,-71.1%,?
